A short description of experiment [1]: ATG_TCF_b_cat_CIS: Attagene CIS-FACTORIAL HepG2 Assay for human T-Cell-Factor with beta-catenin (TCF/b-cat) (AID 2282965; active = hit-call score of the fitted dose curve at least 0.9, where 1 is the maximum; inactive = score below 0.9). To be noted: HepG2 TCF/beta-catenin cis-reporter transcription, actives raise or lower the signal. In outline: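 Endogenous transcription factor activity is captured through cis-promoter reporter constructs transiently introduced into human HepG2 liver cells. Induced reporter mRNA is measured after 24 h and fitted bidirectionally relative to DMSO.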

A short description of experiment [2]: ATG_TAL_CIS: Attagene CIS-FACTORIAL HepG2 Assay for human TAL Basal Promoter (AID 2282966; active = hit-call score of the fitted dose curve at least 0.9, where 1 is the maximum; inactive = score below 0.9;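 note: background control endpoint measuring basal TAL promoter reporter mRNA not a specific factor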). To be noted: HepG2 Attagene cis-factorial TAL promoter reporter; actives raise or lower the signal. In outline: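 HepG2, transient MRTU transfection, 24 h compound exposure; RNA → oligo(dT) RT → PCR → 6-FAM primer extension → HpaI digest → CE fluorescence. Bidirectional curve fit vs DMSO. Background-control readout.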

Experiment [3] is described as follows: ATG_TGFb_CIS: Attagene CIS-FACTORIAL HepG2 Assay for human Transforming Growth Factor (TGF) (AID 2282967; active = hit-call score of the fitted dose curve at least 0.9, where 1 is the maximum; inactive = score below 0.9). The following applies: HepG2 Attagene CIS TGFb reporter, mRNA transcription; actives raise or lower the signal. In outline:
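Transcript-level reporter readout: HepG2 transfectants, 24 h exposure, RNA to cDNA, reporter-specific PCR, fluorescent primer extension, capillary sizing against ROX standards. Gain- or loss-of-signal relative to DMSO.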

The target of experiment [4] is Estrogen receptor (Homo sapiens) (UniProt P03372). Kind of experiment: ATG_ERa_TRANS: Attagene TRANS-FACTORIAL HepG2 Assay for human Estrogen Receptor alpha (ERa) (AID 2282970). To be noted: HepG2 Attagene TRANS ERa GAL4 reporter, mRNA. In outline:
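Reporter mRNA induction after 24 hours, detected by fluorescent RT-PCR and capillary electrophoresis, gives the read-out. Cells are HepG2 transiently transfected with GAL4-UAS reporter transcription units responding to chimeric NR-Gal4. Activity is taken as gain of signal over DMSO baseline.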

In experiment [5] the target is Steroid hormone receptor ERR1 (Homo sapiens) (UniProt P11474). Description: ATG_ERRa_TRANS: Attagene TRANS-FACTORIAL HepG2 Assay for human Estrogen-Related Receptor alpha (ERRa) (AID 2282971). The following applies: HepG2 Attagene TRANS reporter, ERRa transactivation. In outline: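 Transfected HepG2, 24 h dosing, ERRa-Gal4 chimera driving GAL4-UAS reporter. Readout: reporter mRNA via RT-PCR plus capillary electrophoresis (fluorescence). Positive direction vs DMSO control.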

For experiment [6], the target named is X-box-binding protein 1 (Homo sapiens) (UniProt P17861). Description: ATG_Xbp1_CIS: Attagene CIS-FACTORIAL HepG2 Assay for human X-box Binding Protein 1 (XBP1) (AID 2282972; active = hit-call score of the fitted dose curve at least 0.9, where 1 is the maximum; inactive = score below 0.9). The following applies: HepG2 XBP1 cis-element reporter, Attagene multiplex; actives raise or lower the signal. In outline:
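Changes in reporter transcript abundance, read by RT-PCR and capillary electrophoresis, reflect endogenous transcription factor activity. Transfected HepG2 cells received compound for 24 hours; DMSO defined baseline for bidirectional analysis.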

The nature of experiment [7]: ATG_M_19_TRANS: Attagene TRANS-FACTORIAL HepG2 Assay for M19 Transcription Factor (Internal Marker) (AID 2282974). To be noted: HepG2 Attagene TRANS-FACTORIAL M19 internal marker reporter. In outline:
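Fluorescence of 6-FAM-labelled reporter cDNA fragments, separated by capillary electrophoresis, served as the readout. These derived from HepG2 cells carrying transfected GAL4-UAS reporter units after 24 h dosing, with DMSO as negative control.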

The nature of experiment [8]: ATG_GAL4_TRANS: Attagene TRANS-FACTORIAL HepG2 Assay for GAL4 (Internal Marker) (AID 2282976). To be noted: HepG2 Attagene TRANS GAL4 internal marker reporter. In outline:
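RT-PCR/capillary electrophoresis readout of reporter mRNA. HepG2, transient MRTU transfection (GAL4-UAS reporters), 24 h compound exposure. Background-control endpoint, positive direction vs DMSO baseline.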

Experiment [9] deals with Oxysterols receptor LXR-alpha (Homo sapiens) (UniProt Q13133). Kind of experiment: ATG_LXRa_TRANS: Attagene TRANS-FACTORIAL HepG2 Assay for human Liver X Receptor alpha (LXRa) (AID 2282980). To be noted: HepG2 Attagene TRANS reporter, LXRa transactivation. In outline: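 Read-out: reporter transcript levels by RT-PCR plus capillary electrophoresis, fluorescence intensity. Transiently transfected HepG2, exogenous NR-GAL4 chimera, GAL4-UAS reporters; 24 h compound exposure. Activity = increase over DMSO negative control.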

Experiment [10] is described as follows: ATG_M_06_TRANS: Attagene TRANS-FACTORIAL HepG2 Assay for M06 Transcription Factor (Internal Marker) (AID 2282983). To be noted: HepG2 Attagene TRANS M06 internal marker reporter. In outline:
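Read-out: fluorescent reporter cDNA fragments resolved by capillary electrophoresis after RT-PCR and HpaI cut. Source cells were HepG2 carrying transfected multi-reporter GAL4 constructs, dosed 24 h. Increase over DMSO control analysed.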

The nature of experiment [11]: ATG_M_32_TRANS: Attagene TRANS-FACTORIAL HepG2 Assay for M32 Transcription Factor (Internal Marker) (AID 2282984). The following applies: HepG2 Attagene TRANS M32 internal marker reporter. In outline: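 Cell-based TRANS-format assay in HepG2: exogenous chimeric GAL4 reporter units transiently expressed, compounds applied 24 h. Reporter mRNA detected by RT-PCR plus capillary electrophoresis; this readout is an internal background marker.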

The target of experiment [12] is Nuclear receptor subfamily 4 group A member 2 (Homo sapiens) (UniProt P43354). Kind of experiment: ATG_NURR1_TRANS: Attagene TRANS-FACTORIAL HepG2 Assay for human Nuclear Receptor Related Protein 1 (NURR1) (AID 2282985). To be noted: HepG2 Attagene TRANS reporter, mRNA readout. In outline: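 Measures transcriptional activation by an exogenous NR-Gal4 chimera in transfected HepG2 liver cells. After 24 h, reporter RNA is reverse-transcribed, amplified and resolved by capillary electrophoresis; DMSO defines baseline.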

Experiment [13] concerns the target Transcriptional activator Myb (Homo sapiens) (UniProt P10242). Description: ATG_Myb_CIS: Attagene CIS-FACTORIAL HepG2 Assay for human Myeloblastosis (Myb) Proto-Oncogene Transcription Factor (AID 2282986; active = hit-call score of the fitted dose curve at least 0.9, where 1 is the maximum; inactive = score below 0.9). The following applies: HepG2 Attagene CIS-FACTORIAL Myb reporter transcription; actives raise or lower the signal. In outline:
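Reporter transcript levels, quantified by fluorescent RT-PCR and capillary electrophoresis, serve as the read-out. Transfected HepG2 cells carrying cis-promoter reporter units are dosed for 24 hours, and curves are fitted bidirectionally against DMSO controls.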

In experiment [14] the target is Nuclear receptor subfamily 1 group I member 3 (Homo sapiens) (UniProt Q14994). Kind of experiment: ATG_CAR_TRANS: Attagene TRANS-FACTORIAL HepG2 Assay for human Constitutive Androstane Receptor (CAR) (AID 2282969).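 Note: activators raise reporter mRNA above DMSO so AC50 marks induction.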 To be noted: HepG2 Attagene TRANS-FACTORIAL CAR reporter. In outline:
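Signal is reporter mRNA induction relative to DMSO, measured 24 h after dosing by RT-PCR with fluorescent primer extension and capillary electrophoresis. Human HepG2 liver cells carried transiently transfected chimeric NR-Gal4/GAL4-UAS reporter constructs.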

For experiment [15], the target named is Estrogen-related receptor gamma (Homo sapiens) (UniProt P62508). Kind of experiment: ATG_ERRg_TRANS: Attagene TRANS-FACTORIAL HepG2 Assay for human Estrogen-Related Receptor gamma (ERRg) (AID 2282977).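 Note: hits increase reporter signal over DMSO so potencies reflect activators.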 The following applies: HepG2 Attagene TRANS reporter, ERRg transactivation. In outline: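 Exogenous NR-Gal4 chimera activity was assessed in HepG2 cells bearing transfected GAL4-UAS reporters. After 24 h dosing, total RNA underwent RT-PCR, fluorescent primer extension and HpaI digestion before capillary electrophoresis, with gain of signal scored against DMSO.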

The target of experiment [16] is Oxysterols receptor LXR-beta (Homo sapiens) (UniProt P55055). Description: ATG_LXRb_TRANS: Attagene TRANS-FACTORIAL HepG2 Assay for human Liver X Receptor beta (LXRb) (AID 2282981). To be noted: HepG2 Attagene TRANS GAL4-LXRb reporter, mRNA. In outline:
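After 24 h of chemical treatment, transfected HepG2 cells yield total RNA; reporter cDNA is PCR-amplified, FAM-labelled, HpaI-cut and run on capillary electrophoresis. Signal reflects chimeric LXRb-Gal4 activity on GAL4-UAS reporters.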

The target in experiment [17] is Hepatocyte nuclear factor 4-alpha (Homo sapiens) (UniProt P41235). Kind of experiment: ATG_HNF4a_TRANS: Attagene TRANS-FACTORIAL HepG2 Assay for human Hepatocyte Nuclear Factor 4 alpha (HNF4a) (AID 2282982). The following applies: HepG2 HNF4a transactivation reporter, mRNA readout. In outline:
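Multiplexed reporter assay: transfected HepG2, 24 h exposure, total RNA → oligo(dT) RT → PCR → 6-FAM extension → HpaI digest → CE fluorescence. DMSO = negative control.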

Experiment [18] concerns the target Glucocorticoid receptor (Homo sapiens) (UniProt P04150). Kind of experiment: ATG_GR_TRANS: Attagene TRANS-FACTORIAL HepG2 Assay for human Glucocorticoid Receptor (GR) (AID 2282978).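 Note: activators score as hits since higher reporter transcript over DMSO is fitted.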 The following applies: HepG2 Attagene TRANS GR reporter, mRNA transcription. In outline: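 Fluorescent capillary-electrophoresis quantitation of reporter mRNA is the readout, taken 24 h after dosing human HepG2 cells carrying transiently transfected GAL4-UAS reporter units activated by chimeric NR-GAL4 fusions; activity scored as induction over DMSO.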

Experiment [19] addresses Bile acid receptor (Homo sapiens) (UniProt Q96RI1). Kind of experiment: ATG_FXR_TRANS: Attagene TRANS-FACTORIAL HepG2 Assay for Farnesoid X Receptor (FXR) (AID 2282979).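 Note: hits raise reporter mRNA above DMSO so AC50 marks FXR activation.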 The following applies: HepG2 Attagene TRANS FXR-GAL4 reporter transcription. In outline:
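Read-out: fluorescent reporter transcripts quantified by capillary electrophoresis after RT-PCR of total RNA. Source cells were HepG2 transiently carrying chimeric NR-GAL4 plus GAL4-UAS reporter units, dosed 24 h. Activity fitted upward relative to DMSO baseline.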

Each structure is given as a SMILES string. Inconclusive results are not listed. Active and inactive are the calls of the source. Rule for the calls, unless noted: active = hit-call score of the fitted dose curve at least 0.9, where 1 is the maximum; inconclusive = response in the unintended direction; inactive = score below 0.9.

Estrogen receptor (Homo sapiens), sequence (P03372 whole entry, looked up, the tested form may be a part): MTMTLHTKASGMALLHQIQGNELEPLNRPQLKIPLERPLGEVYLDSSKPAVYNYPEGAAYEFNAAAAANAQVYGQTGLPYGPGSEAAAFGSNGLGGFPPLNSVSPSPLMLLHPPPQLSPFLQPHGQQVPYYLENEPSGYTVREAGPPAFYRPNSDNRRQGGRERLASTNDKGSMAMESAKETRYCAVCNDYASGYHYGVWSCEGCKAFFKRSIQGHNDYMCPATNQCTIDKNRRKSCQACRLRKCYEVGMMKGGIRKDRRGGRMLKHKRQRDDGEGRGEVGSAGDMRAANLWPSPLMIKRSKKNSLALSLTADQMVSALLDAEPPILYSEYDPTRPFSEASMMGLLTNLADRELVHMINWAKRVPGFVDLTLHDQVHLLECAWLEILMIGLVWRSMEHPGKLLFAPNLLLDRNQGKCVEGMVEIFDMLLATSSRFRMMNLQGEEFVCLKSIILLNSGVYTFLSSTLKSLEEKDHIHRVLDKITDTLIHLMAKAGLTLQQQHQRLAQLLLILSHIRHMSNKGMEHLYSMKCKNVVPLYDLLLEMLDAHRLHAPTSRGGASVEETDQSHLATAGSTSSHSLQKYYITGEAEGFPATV
Oxysterols receptor LXR-beta (Homo sapiens), sequence (P55055 whole entry, looked up, the tested form may be a part): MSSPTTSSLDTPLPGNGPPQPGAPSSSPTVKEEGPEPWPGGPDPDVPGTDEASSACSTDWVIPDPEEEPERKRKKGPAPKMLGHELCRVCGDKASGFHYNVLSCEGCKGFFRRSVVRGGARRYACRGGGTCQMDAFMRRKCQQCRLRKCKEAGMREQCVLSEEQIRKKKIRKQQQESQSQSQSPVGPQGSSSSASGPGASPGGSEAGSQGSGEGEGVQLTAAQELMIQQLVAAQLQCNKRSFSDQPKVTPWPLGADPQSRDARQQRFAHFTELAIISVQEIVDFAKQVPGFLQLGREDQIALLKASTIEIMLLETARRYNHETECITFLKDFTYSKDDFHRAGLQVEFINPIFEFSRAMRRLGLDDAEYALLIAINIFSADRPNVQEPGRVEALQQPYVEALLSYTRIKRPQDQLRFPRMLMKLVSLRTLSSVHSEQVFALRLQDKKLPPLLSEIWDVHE
Transcriptional activator Myb (Homo sapiens), sequence (P10242 whole entry, looked up): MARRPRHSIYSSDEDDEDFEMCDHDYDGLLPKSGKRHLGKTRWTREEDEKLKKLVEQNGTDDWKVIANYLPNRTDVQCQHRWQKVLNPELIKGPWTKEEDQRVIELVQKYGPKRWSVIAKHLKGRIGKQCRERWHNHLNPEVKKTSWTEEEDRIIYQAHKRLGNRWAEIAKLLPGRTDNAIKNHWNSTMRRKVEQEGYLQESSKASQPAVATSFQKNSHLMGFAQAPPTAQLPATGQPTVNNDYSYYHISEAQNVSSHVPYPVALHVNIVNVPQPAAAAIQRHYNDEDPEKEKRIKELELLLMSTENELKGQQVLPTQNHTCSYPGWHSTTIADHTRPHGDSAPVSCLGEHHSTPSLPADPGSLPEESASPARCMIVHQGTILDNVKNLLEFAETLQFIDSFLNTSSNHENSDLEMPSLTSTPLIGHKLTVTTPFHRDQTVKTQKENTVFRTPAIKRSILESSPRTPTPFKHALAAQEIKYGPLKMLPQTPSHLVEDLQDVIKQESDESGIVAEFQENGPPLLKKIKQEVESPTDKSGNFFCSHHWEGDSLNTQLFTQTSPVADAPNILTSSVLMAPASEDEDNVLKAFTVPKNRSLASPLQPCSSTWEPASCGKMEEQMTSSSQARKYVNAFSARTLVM
Steroid hormone receptor ERR1 (Homo sapiens), sequence (P11474 whole entry, looked up, the tested form may be a part): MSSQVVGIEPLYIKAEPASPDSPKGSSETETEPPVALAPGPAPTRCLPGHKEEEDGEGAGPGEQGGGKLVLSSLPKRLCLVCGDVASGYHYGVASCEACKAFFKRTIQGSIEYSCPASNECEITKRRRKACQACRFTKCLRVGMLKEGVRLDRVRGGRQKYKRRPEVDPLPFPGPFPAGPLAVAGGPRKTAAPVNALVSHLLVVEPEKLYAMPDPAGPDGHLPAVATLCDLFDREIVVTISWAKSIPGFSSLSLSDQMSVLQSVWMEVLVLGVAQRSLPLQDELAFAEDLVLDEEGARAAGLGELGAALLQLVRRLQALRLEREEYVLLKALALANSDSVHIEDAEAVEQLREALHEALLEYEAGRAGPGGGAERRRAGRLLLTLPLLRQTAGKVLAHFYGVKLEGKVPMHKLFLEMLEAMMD
Oxysterols receptor LXR-alpha (Homo sapiens), sequence (Q13133 whole entry, looked up, the tested form may be a part): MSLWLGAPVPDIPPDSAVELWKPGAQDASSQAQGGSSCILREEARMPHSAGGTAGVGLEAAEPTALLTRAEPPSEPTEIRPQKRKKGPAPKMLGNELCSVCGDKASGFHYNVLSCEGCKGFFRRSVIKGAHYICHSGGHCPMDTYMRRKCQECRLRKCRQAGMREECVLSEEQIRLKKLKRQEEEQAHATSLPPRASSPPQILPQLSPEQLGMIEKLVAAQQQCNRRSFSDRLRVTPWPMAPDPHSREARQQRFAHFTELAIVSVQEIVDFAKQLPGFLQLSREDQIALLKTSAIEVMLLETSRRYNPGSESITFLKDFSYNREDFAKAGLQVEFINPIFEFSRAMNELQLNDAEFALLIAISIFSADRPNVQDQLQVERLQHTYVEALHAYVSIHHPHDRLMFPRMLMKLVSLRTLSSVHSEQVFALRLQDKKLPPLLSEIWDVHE
Hepatocyte nuclear factor 4-alpha (Homo sapiens), sequence (P41235 whole entry, looked up): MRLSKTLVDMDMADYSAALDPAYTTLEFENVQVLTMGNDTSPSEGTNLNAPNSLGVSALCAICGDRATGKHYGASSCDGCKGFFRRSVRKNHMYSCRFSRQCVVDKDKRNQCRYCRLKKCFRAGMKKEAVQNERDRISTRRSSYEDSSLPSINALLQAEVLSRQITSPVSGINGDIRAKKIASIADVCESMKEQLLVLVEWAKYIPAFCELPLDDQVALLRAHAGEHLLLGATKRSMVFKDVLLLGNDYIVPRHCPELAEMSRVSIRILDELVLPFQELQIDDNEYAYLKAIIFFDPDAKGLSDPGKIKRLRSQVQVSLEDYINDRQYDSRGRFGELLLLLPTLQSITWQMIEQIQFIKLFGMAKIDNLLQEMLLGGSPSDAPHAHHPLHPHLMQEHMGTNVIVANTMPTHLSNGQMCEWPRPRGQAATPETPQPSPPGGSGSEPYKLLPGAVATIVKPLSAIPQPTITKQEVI
Glucocorticoid receptor (Homo sapiens), sequence (P04150 whole entry, looked up, the tested form may be a part): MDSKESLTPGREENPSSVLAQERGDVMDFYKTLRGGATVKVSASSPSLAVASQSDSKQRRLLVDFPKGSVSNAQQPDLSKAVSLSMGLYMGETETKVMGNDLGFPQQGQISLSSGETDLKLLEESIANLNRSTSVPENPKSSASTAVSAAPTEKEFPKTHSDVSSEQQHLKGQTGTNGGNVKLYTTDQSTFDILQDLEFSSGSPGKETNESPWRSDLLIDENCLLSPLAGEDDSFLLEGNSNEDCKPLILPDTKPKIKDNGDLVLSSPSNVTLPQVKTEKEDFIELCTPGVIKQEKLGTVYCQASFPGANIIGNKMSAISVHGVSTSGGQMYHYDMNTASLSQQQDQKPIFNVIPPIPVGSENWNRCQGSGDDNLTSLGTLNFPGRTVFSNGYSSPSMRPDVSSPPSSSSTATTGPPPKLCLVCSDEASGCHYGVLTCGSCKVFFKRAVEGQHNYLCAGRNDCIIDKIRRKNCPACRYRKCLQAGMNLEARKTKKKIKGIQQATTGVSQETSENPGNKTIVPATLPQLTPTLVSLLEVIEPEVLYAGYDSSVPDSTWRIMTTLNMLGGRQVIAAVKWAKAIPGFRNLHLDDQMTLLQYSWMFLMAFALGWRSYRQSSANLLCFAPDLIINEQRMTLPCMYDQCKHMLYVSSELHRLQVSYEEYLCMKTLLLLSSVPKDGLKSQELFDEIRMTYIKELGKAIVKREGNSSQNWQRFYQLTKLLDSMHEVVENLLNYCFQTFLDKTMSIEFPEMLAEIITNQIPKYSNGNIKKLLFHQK
Nuclear receptor subfamily 1 group I member 3 (Homo sapiens), sequence (Q14994 whole entry, looked up, the tested form may be a part): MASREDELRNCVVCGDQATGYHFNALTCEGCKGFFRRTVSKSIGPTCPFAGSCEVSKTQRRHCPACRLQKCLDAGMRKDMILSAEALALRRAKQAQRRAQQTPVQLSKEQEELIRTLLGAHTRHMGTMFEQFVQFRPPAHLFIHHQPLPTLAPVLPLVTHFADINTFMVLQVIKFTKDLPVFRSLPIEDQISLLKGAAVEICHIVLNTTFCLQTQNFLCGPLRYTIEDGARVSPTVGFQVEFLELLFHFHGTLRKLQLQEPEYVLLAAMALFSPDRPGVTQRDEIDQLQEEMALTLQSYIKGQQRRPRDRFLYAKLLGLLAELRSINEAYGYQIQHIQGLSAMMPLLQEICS
X-box-binding protein 1 (Homo sapiens), sequence (P17861 whole entry, looked up): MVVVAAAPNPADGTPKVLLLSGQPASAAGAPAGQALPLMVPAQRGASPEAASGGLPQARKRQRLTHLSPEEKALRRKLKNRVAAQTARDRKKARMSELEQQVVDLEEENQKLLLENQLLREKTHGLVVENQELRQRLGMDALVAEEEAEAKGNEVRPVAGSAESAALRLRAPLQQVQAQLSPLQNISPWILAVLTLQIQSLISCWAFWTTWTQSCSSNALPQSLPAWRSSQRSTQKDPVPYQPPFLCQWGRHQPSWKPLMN
Bile acid receptor (Homo sapiens), sequence (Q96RI1 whole entry, looked up, the tested form may be a part): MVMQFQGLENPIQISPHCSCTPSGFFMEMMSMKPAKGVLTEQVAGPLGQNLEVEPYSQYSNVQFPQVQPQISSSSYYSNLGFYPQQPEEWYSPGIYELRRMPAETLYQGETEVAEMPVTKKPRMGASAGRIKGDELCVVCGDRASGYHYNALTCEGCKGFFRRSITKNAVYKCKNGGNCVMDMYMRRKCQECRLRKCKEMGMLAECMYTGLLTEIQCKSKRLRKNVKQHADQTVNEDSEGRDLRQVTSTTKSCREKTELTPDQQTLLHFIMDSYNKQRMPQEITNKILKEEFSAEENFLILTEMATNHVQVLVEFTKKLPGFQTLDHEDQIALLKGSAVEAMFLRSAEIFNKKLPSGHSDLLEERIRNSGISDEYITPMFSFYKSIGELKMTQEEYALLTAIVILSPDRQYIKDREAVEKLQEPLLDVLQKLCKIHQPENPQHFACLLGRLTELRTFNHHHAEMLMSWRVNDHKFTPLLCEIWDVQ

As for `CCC(C)C1CCCCC1=O` (stereo not given), the call in experiment [1], in experiment [2], in [3], in [4], in experiment [5] and in [6] was inactive. Besides, the compound was called inactive in [7], in [8], in experiment [9], in [10], in [11] and in experiment [12]. Also, the outcome in experiment [13] was inactive.
What is called AC50 is the concentration at which the activity in the assay is half-maximal. For `Cc1cc(O)c2c(c1)C(=O)c1cc(O)cc(O)c1C2=O`, the result in experiment [1], in [2], in experiment [3], in [14], in [5] and in [15] was inactive. Besides, the outcome in [9], in experiment [16], in experiment [17], in experiment [12] and in experiment [13] was inactive. The AC50 in experiment [6] was 9.89 µM (active).
Turning to `CC(CO)c1ccccc1` (stereo not given), the call in experiment [1], in [2], in [3], in experiment [14], in experiment [4] and in experiment [7] was inactive. Also, the result in experiment [8], in experiment [11] and in experiment [13] was inactive.
Turning to `CC(C)COC(=O)c1ccccc1O`, the compound was called inactive in experiment [1], in experiment [2], in [3], in [14], in experiment [4] and in experiment [6]. Moreover, the outcome in [7], in experiment [8], in [18], in experiment [9], in [11] and in [12] was inactive. Besides, in [13], the compound was classed as inactive.
For the compound `C=CCCCCCCCCC(=O)OCC`, the call in [1], in experiment [2], in [4], in [5], in [6] and in experiment [8] was inactive. Besides, the compound was classed as inactive in experiment [9], in experiment [10], in experiment [11], in experiment [12] and in experiment [13]. Moreover, in experiment [3], the AC50 is 0.332 µM (active).
As for `C=C(C)CCCC(C)CCO` (stereo not given), the compound was called inactive in experiment [1], in experiment [2], in [3], in experiment [4], in [6] and in [7]. The compound was classed as inactive in experiment [8], in experiment [9], in experiment [16], in experiment [11], in experiment [12] and in experiment [13].
Take `O=S1(=O)CC(Cl)(Cl)C(Cl)(Cl)C1`: the outcome in [1], in experiment [2], in experiment [3], in experiment [4], in experiment [5] and in [6] was inactive. Moreover, the result in experiment [7], in experiment [15], in experiment [18], in experiment [19], in experiment [9] and in experiment [16] was inactive. Also, the compound was called inactive in experiment [17], in [11], in experiment [12] and in experiment [13].
Take `OCCN1CCOCC1`: the compound was called inactive in [1], in [2], in [3], in [14], in [6] and in [8]. Besides, the outcome in [9], in experiment [17], in experiment [10], in [11], in experiment [12] and in experiment [13] was inactive. The AC50 in experiment [4] is 67.5 µM (active).
On to `Nc1ccc(N)c([N+](=O)[O-])c1`, for which the compound was called inactive in experiment [1], in [2], in experiment [3], in [14], in [6] and in experiment [7]. Moreover, the call in [8], in experiment [18], in experiment [9], in experiment [16], in experiment [10] and in experiment [11] was inactive. In [13], the call was inactive. Besides, the AC50 in [4] is 37.8 µM (active) [middle of 5 runs].
Regarding `CCCCCCCCSCc1cc(C)c(O)c(CSCCCCCCCC)c1`, the call in experiment [1], in experiment [2], in experiment [3], in experiment [14], in experiment [4] and in experiment [6] was inactive. Also, the compound was classed as inactive in experiment [8], in [19], in experiment [17], in experiment [11] and in experiment [13].

The record behind these values is PubChem BioAssay (EPA / NIEHS).
